The supplement of paper PMC13380429

Tested on: Vero E6 infected with SARS-CoV-2
Assay: inhibition of SARS-CoV-2 cytopathic effect; higher = more antiviral protection, active = above 15
Settings: 48 h

Measured: inhibition of SARS-CoV-2 cytopathic effect

NC[C@H]1O[C@H](O[C@H]2[C@H](O)[C@@H](O[C@H]3O[C@H](CO)[C@@H](O)[C@H](N)[C@H]3O)[C@H](N)C[C@@H]2N)[C@H](O)[C@@H](O)[C@@H]1O [kanamycin]
inactive: 1 nM 1.47% | 8.33 nM 2.23% | 100 nM 2.41% | 833.33 nM 3.53% | 10000 nM -0.06%

CCOCCn1c(N2CCCN(C)CC2)nc2ccccc21 [emedastine]
inactive: 1 nM -2.21% | 8.33 nM 0.36% | 100 nM -2.49% | 833.33 nM 1.46% | 10000 nM -0.01%

O=C1c2ccccc2C(Cc2ccnc(F)c2)(Cc2ccnc(F)c2)c2ccccc21
inactive: 1 nM 0.2% | 8.33 nM 0.21% | 100 nM 5.3% | 833.33 nM 2.26% | 10000 nM -2.51%

COc1cc(/C=C/C(=O)N2CCN(CC(=O)N3CCCC3)CC2)cc(OC)c1OC [cinepazide]
inactive: 1 nM 5.93% | 8.33 nM 5.29% | 100 nM 8.11% | 833.33 nM -1.14% | 10000 nM 0.17%

N#Cc1c[nH]c2c(C(=O)N3CCN(CCc4ccc(F)cc4)CC3)cccc12 [pruvanserin]
inactive: 1 nM 3.23% | 8.33 nM -1.53% | 100 nM 2.62% | 833.33 nM 1.31% | 10000 nM 1.69%

CC(=O)N[C@@H](CC(=O)O)C(=O)N[C@@H](CCC(=O)O)C(=O)O [spaglumic-acid]
inactive: 1 nM -1.79% | 8.33 nM -1.97% | 100 nM -2.69% | 833.33 nM -1.39% | 10000 nM -1.24%
